In PubChem BioAssay AID1159580 (chemical genetic matrix, 2015):
The whole screen tested about 5,500 compounds, of which about 2,000 (36%) were called active. Another 18% or so got no clear call; they are omitted. Rule as the data show it: active = normalized growth mostly below about 0.91 (no sharp cut-off); inconclusive = no clear call, values can overlap the other calls; inactive = mostly above about 0.92. Some of the results follow.

Test: chemical genetic growth profiling, strain panel (AID 1159580);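 also: tested at 20 µM; growth read once vehicle control cultures reached saturation at 30 °C; 1 = growth at the plate median or of vehicle wells; lower values mean less growth of the strain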
Conditions: growth OD
[1] = S. cerevisiae deletion strains, locus YNL128W, strain TEP1, hits give low values
[2] = S. cerevisiae deletion strains, locus YPL241C, strain CIN2, hits give low values

Measured: normalized growth

Cc1cn([C@H]2C[C@@H](N=[N+]=[N-])[C@@H](CO)O2)c(=O)[nH]c1=O
inactive: S. cerevisiae deletion strains, locus YAL040C, strain CLN3, hits give low values 1 | S. cerevisiae deletion strains, locus YER002W, strain NOP16, hits give low values 0.99 | S. cerevisiae deletion strains, locus YMR307W, strain GAS1, hits give low values 0.999 | [1] 1.01 | S. cerevisiae deletion strains, locus YNL175C, strain NOP13, hits give low values 0.983 | S. cerevisiae deletion strains, locus YNL197C, strain WHI3, hits give low values 1 | S. cerevisiae deletion strains, locus YNL224C, strain SQS1, hits give low values 0.974 | S. cerevisiae deletion strains, locus YOR083W, strain WHI5 (second series), hits give low values 1.02 | [2] 0.995

CC(C)c1nc2ccccc2[nH]1
inactive: S. cerevisiae deletion strains, locus YAL013W, strain DEP1, hits give low values 1.01 | S. cerevisiae deletion strains, locus YBR229C, strain ROT2, hits give low values 1.03 | S. cerevisiae deletion strains, locus YCL061C, strain MRC1, hits give low values 1.01 | S. cerevisiae deletion strains, locus YDL101C, strain DUN1, hits give low values 1.03 | S. cerevisiae deletion strains, locus YDL134C, strain PPH21, hits give low values 1.02 | S. cerevisiae deletion strains, locus YDR150W, strain NUM1, hits give low values 0.993 | S. cerevisiae deletion strains, locus YEL061C, strain CIN8, hits give low values 1.01 | S. cerevisiae deletion strains, locus YGR078C, strain PAC10, hits give low values 1.01 | S. cerevisiae deletion strains, locus YHR030C, strain SLT2, hits give low values 1.02 | S. cerevisiae deletion strains, locus YHR087W, strain rtc3, hits give low values 1.03 | S. cerevisiae deletion strains, locus YJR043C, strain POL32, hits give low values 1 | S. cerevisiae deletion strains, locus YJR075W, strain HOC1, hits give low values 1.02 | S. cerevisiae deletion strains, locus YLR039C, strain RIC1, hits give low values 1.01 | S. cerevisiae deletion strains, locus YLR058C, strain SHM2 (second series), hits give low values 1.01 | S. cerevisiae deletion strains, locus YLR085C, strain ARP6, hits give low values 1.03 | S. cerevisiae deletion strains, locus YLR262C, strain YPT6, hits give low values 1 | S. cerevisiae deletion strains, locus YML094W, strain GIM5, hits give low values 1.01 | S. cerevisiae deletion strains, locus YMR219W, strain ESC1, hits give low values 1.01 | S. cerevisiae deletion strains, locus YMR263W, strain SAP30, hits give low values 1.02 | [1] 1.01 | S. cerevisiae deletion strains, locus YNL153C, strain GIM3, hits give low values 1.01 | S. cerevisiae deletion strains, locus YNL298W, strain CLA4 (second series), hits give low values 1 | S. cerevisiae deletion strains, locus YNL322C, strain KRE1, hits give low values 1.02 | S. cerevisiae deletion strains, locus YNR030W, strain Alg12, hits give low values 1.01 | S. cerevisiae deletion strains, locus YOL006C, strain TOP1, hits give low values 1 | S. cerevisiae deletion strains, locus YPL055C, strain LGE1, hits give low values 1.04 | [2] 1 | S. cerevisiae deletion strains, locus YPR135W, strain CTF4, hits give low values 1.05 | S. cerevisiae strains, strain wild type, hits give low values 1.01
